Here are results for 34 compounds from PubChem BioAssay (NCATS).

“And” between values parts separate entries of the source, which are not always exact repeats. Equal entries are not always repeated. Inconclusive results are not listed. A number with no mark means an inactive call. The source made the active and inactive calls. Calls follow the shape of the dose curve; as a rule, active = well fitted curve in the direction sought with a large enough effect; inconclusive = small, poorly fitted or top-dose-only effect, or another doubt; inactive = no such curve, though single readings can be large; an effect the other way counts as inactive or inconclusive.

Assay [1] deals with Cytochrome P450 3A7 (Homo sapiens) (UniProt P24462). The assay can be described thus: Cytochrome P450 family 3 subfamily A member 7 (CYP3A7) small molecule antagonists: luciferase biochemical qHTS assay (AID 1963596). Also: nearly all actives have a fitted effect of over 40% in size. Put shortly: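 Luminescence read-out (relative luminescence units) after 20 min with detection reagent, which stops the reaction. Enzyme, proluciferin substrate and compound preincubated 10 min, RT; NADPH regeneration system then started 1 h reaction. Ketoconazole as positive control.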

Assay [2] can be described thus: Viability qHTS for spleen associated tyrosine kinase inhibitor (SYKi) drug resistant MV4-11 cells (AID 1963824). Also: nearly all actives have a fitted effect of over 35% in size. The essentials: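 SYK-inhibitor-resistant MV4-11 AML cells were seeded at 500 per well onto compound and cultured 72 hours (37 °C, 5% CO2). CellTiter-Glo was then added, and after 10 min at room temperature, luminescence gave viability.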
Assay [3] can be described thus: Cellular viability qHTS for adrenocortical cancer (ACC) cell line SW-13 (AID 1963989). Also: nearly all actives have a fitted effect of over 65% in size.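 As to activity (max response): cells grown in serum-free medium with ITS supplement; % is scaled to controls: 0 for no effect and ±100 for the full control effect.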 The settings on record: SW-13 ACC cells viability, CellTiter-Glo, 48 h; activity (max response): hits give low values. Put shortly: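 SW-13 cells in ITS-supplemented serum-free DMEM were plated overnight, then exposed for 48 h at 37C to compound titrations (up to 46 uM final). Viability was read by CellTiter-Glo luminescence; four-parameter logistic fits gave IC50 and efficacy.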

The nature of assay [4]: Cellular viability qHTS for adrenocortical cancer (ACC) cell line NCI-H295R (AID 1963990). Also: nearly all actives have a fitted effect of over 60% in size. The essentials: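 Luminescent ATP read-out (CellTiter-Glo, 20 min RT) after 48 h drug exposure of NCI-H295R cells; a titration up to 46 uM final. Data normalized to doxorubicin (100% inhibition) and DMSO (0%); 4-parameter fit gives IC50, max response.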
Potency is read from the fitted curve at half-maximal effect.

Chain of Cytochrome P450 3A7 (Homo sapiens) (P24462 whole entry, looked up): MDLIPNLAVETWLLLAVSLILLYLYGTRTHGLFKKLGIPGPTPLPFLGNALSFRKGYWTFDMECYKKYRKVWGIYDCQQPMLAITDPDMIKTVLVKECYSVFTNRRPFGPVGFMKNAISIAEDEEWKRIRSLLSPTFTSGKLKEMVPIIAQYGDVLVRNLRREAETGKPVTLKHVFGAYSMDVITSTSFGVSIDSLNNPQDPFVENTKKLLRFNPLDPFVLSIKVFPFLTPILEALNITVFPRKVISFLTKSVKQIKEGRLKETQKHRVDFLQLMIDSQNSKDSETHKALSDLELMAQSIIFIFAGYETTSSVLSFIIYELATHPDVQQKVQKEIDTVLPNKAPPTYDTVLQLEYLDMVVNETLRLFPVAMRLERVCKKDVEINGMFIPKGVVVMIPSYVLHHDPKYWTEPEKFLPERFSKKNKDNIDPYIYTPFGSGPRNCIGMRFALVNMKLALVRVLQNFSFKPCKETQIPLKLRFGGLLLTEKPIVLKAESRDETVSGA

For `CC[N+](CC)(CC(=O)Nc1c(C)cccc1C)Cc1ccccc1`, the Potency result in assay [1], in assay [2] and in assay [4] was “inactive” each time. For the same compound, the activity (max response) in assay [3] was 1.59%.

Take `CC(=O)NO`: the Potency result in assay [1], in assay [2] and in assay [4] was “inactive” in each case. Also, the activity (max response) in assay [3] was 11.6%.

Take `Cc1cccc(C)c1NC(=O)CN1CCCC1`: the Potency entry in assay [1] and in assay [4] was “inactive” throughout. Besides, the Potency in assay [2] was 5.96 µM (active). The activity (max response) in assay [3] is 3.45%.

Regarding `O=c1[nH]cnc2nc[nH]c12`, the Potency entry in assay [1], in assay [2] and in assay [4] was “inactive” throughout. Besides, in assay [3], the activity (max response) was 10.3%.

Regarding `NCCS`, the Potency entry in assay [1], in assay [2] and in assay [4] was “inactive” throughout. Besides, the activity (max response) in assay [3] was 16.9%.

With `C/C(=N\O)c1ccc(OCC(=O)N2CCCCC2)cc1`, the Potency entry in assay [1], in assay [2] and in assay [4] was “inactive” in each case. For the same compound, in assay [3], the activity (max response) is -4.8%.

For the compound `CC(=O)NCc1c(I)c(NC(C)=O)c(I)c(C(=O)O)c1I`, the Potency result in assay [1], in assay [2] and in assay [4] was “inactive” each time. In addition, in assay [3], the activity (max response) was 13.2%.

`CCCCCCCCCCCCCCCCCC(=O)O`: the Potency entry in assay [1], in assay [2] and in assay [4] was “inactive” throughout. Further, the activity (max response) in assay [3] was 18.1%.

Turning to `CC(C)[C@@H]1CC[C@@H](C)CC1=O`, the Potency result in assay [1], in assay [2] and in assay [4] was “inactive” in each case. Moreover, in assay [3], the activity (max response) was 11.9%.

Take `CC(O)COc1ccccc1` (stereo unspecified): the Potency result in assay [1], in assay [2] and in assay [4] was “inactive” each time. Further, in assay [3], the activity (max response) is 5.91%.

Consider `NC(=O)NC(=O)Cc1ccccc1`, for which the Potency result in assay [1], in assay [2] and in assay [4] was “inactive” throughout. Besides, the activity (max response) in assay [3] is -0.635%.

In the case of `CC[N+](C)(C)c1cccc(O)c1`, the Potency result in assay [1], in assay [2] and in assay [4] was “inactive” throughout. Moreover, in assay [3], the activity (max response) is 8.29%.

Consider `CCN(CC)CC(=O)Oc1ccc(NC(C)=O)cc1`, for which the Potency result in assay [1], in assay [2] and in assay [4] was “inactive” throughout. Also, in assay [3], the activity (max response) was 13.2%.

For `Oc1ccc(C(O)CNCCCCCCNCC(O)c2ccc(O)c(O)c2)cc1O` (stereo unspecified), the Potency entry in assay [1], in assay [2] and in assay [4] was “inactive” throughout. Besides, the activity (max response) in assay [3] was -8.39%.

Take `CN1CCN(N)CC1`: the Potency entry in assay [1], in assay [2] and in assay [4] was “inactive” throughout. Further, in assay [3], the activity (max response) is -3.26%.

As for `CCOc1ccc(C(=O)OCCN(CC)CC)cc1`, the Potency result in assay [1], in assay [2] and in assay [4] was “inactive” in each case. In addition, in assay [3], the activity (max response) was -4.6%.

On to `CCCOC(=O)c1ccccc1`, for which the Potency result in assay [1], in assay [2] and in assay [4] was “inactive” each time. In addition, the activity (max response) in assay [3] is 11.8%.

Take `CC(=O)N(CC(=O)N(C)C)c1ccccc1`: the Potency result in assay [1], in assay [2] and in assay [4] was “inactive” each time. Further, the activity (max response) in assay [3] is -5.65%.

As for `CC(=O)OC(C)C[N+](C)(C)C` (stereo unspecified), the Potency result in assay [1], in assay [2] and in assay [4] was “inactive” each time. Further, in assay [3], the activity (max response) is -1.07%.

Take `Cn1c(=O)c2c(ncn2C)n(C)c1=O`: the Potency result in assay [1], in assay [2] and in assay [4] was “inactive” each time. Moreover, the activity (max response) in assay [3] is -5.31% and -10.5%.

Regarding `COCCc1ccc(OCC2CO2)cc1` (stereo unspecified), the Potency result in assay [1], in assay [2] and in assay [4] was “inactive” throughout. In assay [3], the activity (max response) was -2.52%.

For `OCCc1ccccc1`, the Potency entry in assay [1], in assay [2] and in assay [4] was “inactive” throughout. In addition, in assay [3], the activity (max response) is 10.1%.

In the case of `C[C@@H](O)[C@H]1C(=O)N2C(C(=O)O)=C(SCCN=CN)C[C@H]12`, the Potency entry in assay [1], in assay [2] and in assay [4] was “inactive” each time. In assay [3], the activity (max response) was -5.98%.

Turning to `Cc1cc(=O)n(-c2ccccc2)n1C`, the Potency result in assay [1], in assay [2] and in assay [4] was “inactive” throughout. The activity (max response) in assay [3] is 4.16%.

For the compound `O=C(O)CC1CCC(c2ccc(-c3ccc(Nc4ccc(C(F)(F)F)nc4)cn3)cc2)CC1` (stereo unspecified), the Potency result in assay [1] and in assay [4] was “inactive” in each case. In addition, in assay [2], the Potency was 18.6 µM (active). Also, the activity (max response) in assay [3] was -23.1%.

Regarding `CCN1CCN(Cc2ccc(NC(=O)c3ccc(C)c(NC(=O)c4cncc(-c5cccs5)c4)c3)cc2C(F)(F)F)CC1`, the Potency entry in assay [1] is “inactive”. The Potency is 14.6 nM (active) and 26.3 nM (active) in assay [2]; 2000 nM (active) in assay [3]; 2510 nM (active) in assay [4].

Regarding `CN[C@@H](C)C(=O)N[C@H](C(=O)N1CCC[C@H]1c1nc(C(=O)c2ccc(F)cc2)cs1)C1CCCCC1`, the Potency was 14100 nM (active) in assay [1] and 1.05 µM (active) in assay [2]. The activity (max response) in assay [3] is -7.41%. In addition, the Potency entry in assay [4] was “inactive”.

For `CC(O)(P(=O)(O)O)P(=O)(O)O`, the Potency result in assay [1], in assay [2] and in assay [4] was “inactive” in each case. Further, in assay [3], the activity (max response) was 14.2%.

Regarding `Cc1c(F)cc2c(=O)c(C(=O)O)cn3c2c1CCC3C` (stereo unspecified), the Potency result in assay [1], in assay [2] and in assay [4] was “inactive” each time. In addition, the activity (max response) in assay [3] is -2.48%.

For `Cc1ncc(CO)c(C=O)c1O`, the Potency entry in assay [1], in assay [2] and in assay [4] was “inactive” throughout. In assay [3], the activity (max response) is -2.89%.

For `COc1cc2ncnc(Nc3ccc(F)c(Cl)c3)c2cc1NC(=O)/C=C/CN1CCCCC1`, the Potency result in assay [1] was “inactive”. The Potency is 1.64 µM (active) in assay [2], 708 nM (active) in assay [3] and 4470 nM (active) in assay [4].

With `C[C@H]1O[C@H](O[C@H]2[C@H](O)[C@@H](O)[C@@H](O[C@H]3[C@H](O)[C@@H](O)[C@H](O)O[C@@H]3CO)O[C@@H]2CO)[C@H](O)[C@@H](O)[C@@H]1N[C@H]1C=C(CO)[C@@H](O)[C@H](O)[C@H]1O`, the Potency result in assay [1], in assay [2] and in assay [4] was “inactive” each time. The activity (max response) in assay [3] is -2.85%.

As to `CC(=O)O[C@H]1C[C@@H]2CC[C@@H]3[C@H](CC[C@@]4(C)[C@H]3C[C@H]([N+]3(C)CCCCC3)[C@@H]4OC(C)=O)[C@@]2(C)C[C@@H]1N1CCCCC1`, the Potency result in assay [1], in assay [2] and in assay [4] was “inactive” each time. For the same compound, the activity (max response) in assay [3] was 0.69%.

With `CCCCCCCCCCCCCCCC(=O)O`, the Potency entry in assay [1], in assay [2] and in assay [4] was “inactive” each time. In addition, the activity (max response) in assay [3] is 8.9%.
